The results in this text go back to PubChem BioAssay (NCATS).

Each structure is given as a SMILES string. Inconclusive results are not listed. Unmarked numbers belong to inactive results. Active and inactive are the calls of the source. Calls come from the whole dose curve; as a rule, active = well fitted inhibition curve with a large enough effect; inconclusive = small, poorly fitted or top-dose-only effect; inactive = no such curve, though single readings can be large or run the other way. Where a SMILES comes first, the peptide text is derived from it. [ ]: non-standard residue; d: D form. PhLac = O=C(O)[CH](O)Cc1ccccc1; NMeV = CN[CH](C(=O)O)C(C)C

The test system of assay [1] is Zika virus NS2B-NS3 protease (unlinked complex). Put plainly: Primary screen GU Rhodamine qHTS for Zika virus inhibitors: Unlinked NS2B-NS3 protease assay (AID 1347159). Note: nearly all actives have a fitted effect of over 60% in size. The conditions noted are these: Recombinant ZIKV NS2B-NS3 protease, Rhodamine110 substrate fluorescence; series mostly up to 107 µM. The method in brief:
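Unlinked NS2B/NS3, 25 nM; Rhod110 peptide, 1.5 microM; compounds, up to 114 microM. Reaction run 15 min at RT in 10 mM Tris-HCl pH 8.0, 0.01% Tween 20; kinetic fluorescence change fitted with a 4-parameter Hill model.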
A general note: qHTS replaces the single test concentration by a dilution series.

The subject of assay [2] is Zika virus NS2B-NS3 protease (linked construct). Description: Primary screen NINDS Rhodamine qHTS for Zika virus inhibitors (AID 1347160). Note: nearly all actives have a fitted effect of over 55% in size. The conditions noted are these: purified NS2B-NS3 protease, Rhodamine110 substrate fluorescence; series mostly up to 57.1 µM. The method in brief: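 Single-chain NS2B-NS3 protease, 25 nM, pH 8.0; compounds preincubated 15 min. Activity: Rhodamine110 release from 1.5 microM substrate over 15 min, room temperature, data fitted to 4-parameter Hill.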
% is set by controls: 0 for no effect and ±100 for the full control effect.

For the molecule `COC1C2=C(COC2=O)C2(C)CCCC(C)(CO)C2C1OC(=O)c1ccccc1` (stereo not given), the Potency entry in assay [1] and in assay [2] was “inactive” each time.

With `CCNC(=O)CCC/C=C\C[C@@H]1[C@@H](/C=C/C(O)CCc2ccccc2)[C@@H](O)C[C@@H]1O` (stereo not given in full), the Potency result in assay [1] and in assay [2] was “inactive” throughout.

On to `CC1CC(O)CC(C)(C)C1(O)CCO` (stereo not given), for which the Potency entry in assay [1] and in assay [2] was “inactive” each time.

On to `CC1(C)CCC2(C(=O)OC3OC(COC4OC(CO)C(O)C(O)C4O)C(O)C(O)C3O)CCC3(C)C(=CCC4C5(C)CCC(O)C(C)(C(=O)O)C5CCC43C)C2C1O` (stereo not given), for which the Potency entry in assay [1] and in assay [2] was “inactive” in each case.

On to `CN(C)C/C=C/C(=O)Nc1ccc(C(=O)Nc2cccc(Nc3ncc(Cl)c(-c4c[nH]c5ccccc45)n3)c2)cc1`, for which the Potency entry in assay [1] and in assay [2] was “inactive” in each case.

With `CC1OC(OC2C(C)OC(OC3C(OC(=O)/C=C/c4ccc(O)cc4)C(CO)OC(OC4(COC(=O)/C=C/c5ccc(O)cc5)OC(CO)C(O)C4O)C3OC3OCC(O)(CO)C3O)C(O)C2O)C(O)C(O)C1O` (stereo not given), the Potency result in assay [1] and in assay [2] was “inactive” each time.

`O=S(=O)(Nc1ccc(C(O)(C(F)(F)F)C(F)(F)F)cc1)c1cccs1`: the Potency entry in assay [1] and in assay [2] was “inactive” in each case.

Consider `CC(C)C(C(=O)N1CCCC1C(=O)O)N(C)C(=O)C(O)Cc1ccccc1` (stereo not given) (H-[PhLac]-[NMeV]-Pro-OH; configuration not given here), for which the Potency result in assay [1] and in assay [2] was “inactive” in each case.

For the molecule `Cc1[nH]cnc1C1CCN(c2nc3cccc4c3n2CCC4=O)CC1`, the Potency result in assay [1] and in assay [2] was “inactive” in each case.

Take `CC1=CC(=O)CC(C)(C)C1(O)CCC(C)O` (stereo not given): the Potency result in assay [1] and in assay [2] was “inactive” throughout.

Consider `C=C1[C@H]2[C@H](O[C@@H]3O[C@H](COC(=O)/C=C/c4cc(OC)c(O)c(OC)c4)[C@@H](O)[C@H](O)[C@H]3O)OC=C(C(=O)O)[C@H]2C[C@@H]1O`, for which the Potency result in assay [1] and in assay [2] was “inactive” each time.

With `Nc1ccn([C@@H]2C(F)=C(CO)[C@@H](O)[C@H]2O)c(=O)n1`, the Potency entry in assay [1] and in assay [2] was “inactive” in each case.

In the case of `CC12CCC3c4ccc(O)cc4CCC3C1CCC2OC1OC(C(=O)O)C(O)C(O)C1O` (stereo not given), the Potency entry in assay [1] and in assay [2] was “inactive” in each case.

Consider `COc1ccc2c3c1O[C@H]1C[C@@H](O)C=C[C@@]31CCN(C)C2`, for which the Potency result in assay [1] and in assay [2] was “inactive” each time.

`CCOC(=O)c1ccc(N(C)c2csc(-c3ccccc3)n2)cc1`: the Potency result in assay [1] and in assay [2] was “inactive” throughout.

With `CCCOc1ccn2c(C(C)=O)cc(-c3ccccc3S(C)(=O)=O)c2c1`, the Potency entry in assay [1] and in assay [2] was “inactive” throughout.

For `CCC(C)(O)C(O)C(=O)OCc1ccc(O[C@@H]2O[C@H](CO)[C@@H](O)[C@H](O)[C@H]2O)cc1` (stereo not given in full), the Potency result in assay [1] and in assay [2] was “inactive” throughout.

For the molecule `COC(=O)C1=CO[C@@H](O[C@@H]2O[C@H](COC(=O)/C=C/c3cc(OC)c(O)c(OC)c3)[C@@H](O)[C@H](O)[C@H]2O)[C@@H]2C(CO)=CC[C@H]12`, the Potency result in assay [1] and in assay [2] was “inactive” in each case.

Turning to `CC1CCC2C(C)(C)C(O)CCC2(C)C12Cc1c(O)cc3c(c1O2)CN(C(CCC(N)=O)C(=O)O)C3=O` (stereo not given), the Potency result in assay [1] and in assay [2] was “inactive” in each case.

For `C=C1C(=O)OC2/C=C(\C)CC/C=C(\C(=O)O)CC/C=C(\C)CCC12` (stereo not given), the Potency entry in assay [1] and in assay [2] was “inactive” throughout.

For the molecule `C[C@@H]1C[C@H]2[C@@H]3CCC4=CC(=O)C=C[C@]4(C)[C@@]3(F)[C@@H](O)C[C@]2(C)[C@@]1(O)C(=O)COP(=O)(O)O`, the Potency result in assay [1] and in assay [2] was “inactive” each time.

As to `CC(=O)N1c2ccccc2C2(O)CC3C(=O)NC(CC(C)C)C(=O)N3C12` (stereo not given), the Potency entry in assay [1] and in assay [2] was “inactive” throughout.

With `C/C(=C\CCC(C)(O)c1ccc(C)cc1)C(=O)O` (stereo not given), the Potency result in assay [1] and in assay [2] was “inactive” throughout.

Regarding `CC(C)(C)NCc1cc(Nc2ccnc3cc(Cl)ccc23)c2c(c1O)CCCC2`, the activity change, negative = inhibition in assay [1] is 0% [at 1.28 µM]. In assay [2], the outcome was “inactive [at 0.684 µM]”.

`C=CC(C)(C)O[C@@H]1O[C@H](CO[C@@H]2OC[C@](O)(CO)[C@H]2O)[C@@H](O)[C@H](O)[C@H]1O`: the Potency entry in assay [1] and in assay [2] was “inactive” each time.

Consider `COc1cc(C2Oc3c(OC)cc(/C=C/C(=O)OC[C@H]4O[C@@H](OC(C)(C)C(=O)O)[C@H](O)[C@@H](O)[C@@H]4O)cc3C2CO)ccc1O` (stereo not given in full), for which the Potency entry in assay [1] and in assay [2] was “inactive” throughout.

For `C=C1CC2[C@]3(C)C(=C(O)C(=O)[C@@]2(C)[C@]2(C(=O)OC)C(=O)C(C)OC(=O)[C@@]12C)C(C)(C)C(=O)CC3O` (stereo not given in full), the Potency result in assay [1] and in assay [2] was “inactive” in each case.

Regarding `CN1C(=O)N[C@@H](Cc2c[nH]c3c(Cl)cccc23)C1=O`, the Potency result in assay [1] and in assay [2] was “inactive” each time.

On to `COc1cc(N2CCC(O)CC2)ccc1Nc1cc(Nc2ccccc2S(=O)(=O)C(C)C)c2cc[nH]c2n1`, for which the Potency result in assay [1] and in assay [2] was “inactive” in each case.

In the case of `COc1cc2c(cc1O)C1(OC)Cc3ccc4c(c3C1N(C)CC2)OCO4` (stereo not given), the Potency result in assay [1] and in assay [2] was “inactive” in each case.
